Measurements: PubChem BioAssay AID1347417 (National Center for Advancing Translational Sciences (NCATS), 2020)
In all, about 120,000 compounds went through this assay and about 5,300 (4.4%) were called active. About 22% were inconclusive and are not listed. Calls follow the shape of the dose curve; as a rule, active = well fitted inhibition curve with a large enough effect; inconclusive = small, poorly fitted or top-dose-only effect; inactive = no such curve, though single readings can be large or run the other way. The list comes from a sample in which actives are over-represented; it also holds similar structures and randomly drawn compounds. A call without a number means that no potency is given here.

test: qHTS Primary assay for Inhibitors of Plasmodium falciparum Dd2 growth in vitro; also: nearly all actives have a fitted effect of over 65% in size; conditions: P. falciparum Dd2 growth, SYBR Green, 72 h; series mostly up to 28.9 µM
Procedure, shortened: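 Infected erythrocytes (Dd2, 0.3% parasitemia, 2.5% hematocrit final) are added to compound in RPMI-1640/Albumax II medium, grown 72 h at 37C in low oxygen, then lysed with saponin/Triton-X containing SYBR Green and read by fluorescence.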
Potency is read from the fitted curve at half-maximal effect.

SMILES | Potency
Cc1nn(CC(=O)NCC2CCCO2)c(=O)c2nc(C(C)C)sc12 (stereo not drawn) | inactive
COCCN1CC[C@H]2CN(C(=O)Cc3ccc(OC)cc3)CC[C@H]2CC1=O | inactive
CC(=O)N1CCC(NC[C@@H]2C=C(C)[C@H](Cc3nc4ccccc4n3C)C[C@H]2C(C)C)CC1 | 4.47 µM (active)
COc1ccc(CCNC(=O)c2noc(-c3ccc(C)cc3)n2)cc1OC | inactive
O=c1c2cccnc2n(Cc2cccc(F)c2)c(=O)n1Cc1ccccc1Cl | 12.6 µM (active)
O=C(C1CCCC1)N1Cc2ccccc2CC2(CCCCN2CC2CCNCC2)C1 (stereo not drawn) | 5.01 µM (active)
CC(C)(C)OC(=O)N1CCC(c2c(C(=O)N3CCN(c4cccc(Cl)c4)CC3)cnn2-c2cccc(Cl)c2)CC1 | 7.08 µM (active)
COc1ccccc1CN1CCC(CNC(=O)c2cnn(-c3cccc(Cl)c3)c2C2CCN(C(=O)OC(C)(C)C)CC2)CC1 | 1.41 µM (active)
CC(C)CCN1CCC(N2CCN(C(=O)C3CCC3)CC2)C1=O (stereo not drawn) | inactive
N#Cc1ccc(OCC2CN(Cc3c[nH]c4ccccc34)C(=O)c3c(ccnc3-c3ccc(OCC(=O)O)cc3)O2)cc1 (stereo not drawn) | inactive
c1ncc(CN2CCn3c(nnc3C3CCCNC3)C2)s1 (stereo not drawn) | inactive
Cc1noc2c(NC3CCCCC3)cc(-c3ccsc3)nc12 | inactive
COc1ccccc1Oc1ncccc1CNC(=O)c1ccc2n[nH]nc2c1 | inactive
COc1cc(NC(=O)NCC2CCN(Cc3ccc(C)cc3)CC2)cc(OC)c1OC | inactive
C[C@]1(CO)C2CC[C@@H](O)[C@@H](CC(=O)N3CC[C@@H](O)C3)[C@]2(C)CC[C@H]1OC(=O)Nc1ccc(Oc2ccccc2)cc1 (stereo partly drawn) | inactive
C[C@@H]1CN(C(=O)c2ccc(-c3ccn[nH]3)cc2)CC[C@@]1(O)C1CCOCC1 | inactive
COCCNC(=O)C[C@@H]1C[C@H]2O[C@H](CNC(=O)Nc3cccc(Cl)c3)[C@@H](O)[C@H]2O1 | inactive
CCOc1ccccc1CNC(=O)c1ccc2c(c1)nc1n2CCC(C)C1 (stereo not drawn) | inactive
COCC(=O)Nc1ccc([C@H]2OCC(=O)N[C@@H]2CO)cc1 | inactive
CC(C)CCN1CCC2(C1)C(=NC1CCCCC1)NC(=O)N2c1cc(F)cc(F)c1 (stereo not drawn) | 8.91 µM (active)
Cc1cc(C)n(CC(=O)N2CC[C@@H]3CN(S(C)(=O)=O)[C@@H]3C2)n1 | inactive
COc1cc(NC(=O)c2nc3ccccc3nc2C)cc(OC)c1OC | inactive
O=C(NCc1ccccc1)N1CCN2C(=O)NC[C@H]2C1 | inactive
O=C(NCCC1CCN(C(=O)Nc2cc(F)ccc2F)CC1)c1cc(F)ccc1F | inactive
O=S(=O)(c1cccs1)N1CCC(OC2CCN(Cc3ccccc3)CC2)CC1 | 3.55 µM (active)

SMILES | Potency
Cc1ccc(CN2CCC(C3CCN(C)CC3)C2)o1 (stereo not drawn) | inactive
COc1ccccc1Nc1c2c(nc3ccc(NC(=O)/C=C/c4cc(OC)c(OC)c(OC)c4)cc13)CCCC2 | 3.98 µM (active)
CCNc1cc(N2CCC(CCC(=O)N3CCc4ccccc4C3)CC2)ncn1 | inactive
COc1ccc(C2c3c(oc4ccccc4c3=O)C(=O)N2Cc2ccc3c(c2)OCO3)cc1 (stereo not drawn) | inactive
CCN(CC)C(=O)C(NC(=O)c1ccc(OC)cc1)C1CCN(C(=O)c2ccc(F)cc2)CC1 (stereo not drawn) | inactive
COc1ccc(Nc2cc3c(nc2-c2ccccc2)nc(C(=O)NCCN(C)C)n3C)cn1 | inactive
CCN1c2cc(C(=O)Nc3ccc(SC)cc3)ccc2C(=O)N2CCCCCC21 (stereo not drawn) | inactive
O=C1CSC2(CCN(S(=O)(=O)c3ccc(F)cc3)CC2)N1Cc1ccco1 | inactive
CCN1c2cc(C(=O)Nc3ccc(OC)c(F)c3)ccc2C(=O)N2CCCCC21 (stereo not drawn) | inactive
CCn1cc(S(=O)(=O)N2CCC3(CC2)CN(Cc2ccc(OC)cc2)C3=O)cn1 | inactive
O=C(c1cc(F)ccc1F)N1CCC2(CC1)CC(N(Cc1ccccc1)C1CC1)CCO2 (stereo not drawn) | inactive
CCOc1ccc2c(n1)CCN(C(=O)c1ccccc1C)C2 | inactive
CCOc1ccc(C(=O)c2cn(Cc3ccccc3OC)c3ccc(F)cc3c2=O)cc1 | 10 µM (active)
CCn1ncc(N2CCC(NC(=O)c3ccccc3OC)CC2)cc1=O | inactive
CCC(C)N1Cc2cc(NC(=O)c3ccc([N+](=O)[O-])cc3)ccc2OCC1=O (stereo not drawn) | inactive
COc1cc(OC)c(NC(=O)Cn2ccn3nc(-c4ccccc4)c(CO)c3c2=O)cc1Cl | inactive
CCN(CC)C(=O)C(NC(=O)c1ccc(OC)cc1)C1CCN(C(=O)C(C)C)CC1 (stereo not drawn) | inactive
O=C(c1ccccn1)N1C[C@@H]2OCC(=O)N(CC3CC3)[C@@H]2C1 | inactive
COc1cccc(OCc2nnc(C(=O)N3CCC[C@@H]3c3cccc(F)c3)n2-c2ccccc2)c1 | inactive
CCOc1ccc(C(=O)Nc2ccc3nc4c(c(Nc5ccccc5OC)c3c2)CCCC4)cc1 | 11.2 µM (active)
CN1c2cc(C(=O)Nc3ccc(F)c(F)c3)ccc2C(=O)N2CCCCCC21 (stereo not drawn) | inactive
CC(C)c1csc(CN2CCN(c3ncccc3C#N)CC2)n1 | inactive
C[C@]1(O)CCN(C(=O)c2ccc(N3CC(=O)NC3=O)cc2)C[C@@H]1O | inactive
Cc1cc2nc(NC(=O)c3ccc(S(=O)(=O)N4CCOCC4)cc3)sc2cc1C | inactive
Cc1cc(C)cc(-n2ccnc2SCC(=O)Nc2nc3ccccc3s2)c1 | inactive

SMILES | Potency
Cc1cccc(C(=O)NCCC2CCN(C(=O)Nc3ccc(F)cc3F)CC2)c1 | inactive
O=C(NC1CC(=O)N(Cc2ccccc2C(F)(F)F)C1)c1ccc[n+]([O-])c1 (stereo not drawn) | inactive
COc1ccc2[nH]c3c(c2c1)CCNC31CCN(C(=O)c2ccnn2C)CC1 | inactive
Cc1ccc(C)c(Oc2c(C(F)(F)F)oc3c(CN4CCN(C)CC4)c(O)ccc3c2=O)c1 | 0.501 µM (active)
Cc1ccc(C2CCN(C(=O)c3cnn(-c4ccccc4Cl)c3C3CCN(C(=O)OC(C)(C)C)CC3)C2)cc1 (stereo not drawn) | 3.98 µM (active)
C[C@@H](NC(=O)COc1ccccc1)c1c(-c2ccc(F)cc2)noc1C(=O)O | inactive
O=C(Nc1ccc2nc(SCCOc3ccccc3)sc2c1)c1ccco1 | 4.47 µM (active)
O=C1CC(c2ccccc2)N(C(=O)CNC(=O)C2CCC2)CCCCCN1 (stereo not drawn) | inactive
CCOc1ccc(-c2n[nH]c3c2C(c2ccccc2OC)N(c2ccc(Br)cc2)C3=O)cc1 (stereo not drawn) | 10 µM (active)
CC1CCCN(c2cc3c(cc2F)c(=O)c(S(=O)(=O)c2cccc(Cl)c2)cn3Cc2ccccc2)C1 (stereo not drawn) | inactive
Cc1ccc(CNC(=O)N2CCCOCCNC(=O)[C@@H]3CCC[C@@H]32)cc1 | inactive
CC(C)(C)c1csc(NC(=O)C[C@H]2NC(=O)c3ccccc3NC2=O)n1 | inactive
COC(=O)c1cccc(NC(=O)N2CCC3(CCC(=O)N(Cc4ccccc4)CC3)CC2)c1 | inactive
CCOCCN1C(=O)COC[C@@H]1[C@H](O)c1ccc(NC(=O)c2cnccn2)cc1 | inactive
COc1cccc(-c2ccnc3nc(-c4ccccc4OC)nn23)c1 | inactive
O=C(Nc1ccc(F)cc1F)N1CCC2(CC1)SCC(=O)N2c1ccc(Cl)cc1 | inactive
O=C(CCCN1C(=O)C(c2ccccc2)Oc2cccnc21)NCCc1noc(-c2ccncc2)n1 (stereo not drawn) | inactive
Cc1cccnc1NC(=O)C1c2ccccc2C(=O)N(C2CCCC2)C12CCCC2 (stereo not drawn) | inactive
O=C(N1CCCCCC1CN1CCOCC1)C1(c2ccccc2)CC1 (stereo not drawn) | 10 µM (active)
Cc1ccc(NC(=O)N2CC[C@H]3C(=O)NCCCCCN(Cc4cccnc4)[C@@H]3C2)cc1C | 8.91 µM (active)
O=C(c1cn2ccsc2n1)N1CCn2nc(C(O)c3ccccc3)cc2C1 (stereo not drawn) | inactive
COc1ccc(CCNC(=O)c2ccc3c(c2)nc(C)n3-c2ccc(Br)cc2)cc1OC | inactive
COCCN1CCC(N2CCN(C(=O)c3cc(F)cc(F)c3)CC2)C1=O (stereo not drawn) | inactive
CN(C)C[C@@H]1CN(C)C[C@H]1NC(=O)c1cc2ccccc2[nH]1 | inactive
CN1CCc2c([nH]c3ccccc23)C12CCN(C(=O)c1nccc3ccccc13)CC2 | inactive

SMILES | Potency
O=C(c1ccccn1)N1CCC2(CNS(=O)(=O)c3cnccc3O2)C1 (stereo not drawn) | inactive
Cc1ccc(C2(O)CCN(C(=O)c3ccccc3-c3nn[nH]n3)CC2)nc1 | inactive
CC(=O)c1ccc(NC(=O)C2CCN(S(=O)(=O)c3c(C)noc3/C=C/c3ccc(C)cc3)CC2)cc1 | inactive
CC(C)OC(=O)c1ccc(NC(=O)Cn2nc3c(cc2=O)CCCCC3)cc1 | inactive
NCC(=O)N1CCCC2(Cc3ccccc3CN2C(=O)c2cccc(Cl)c2)C1 (stereo not drawn) | 11.2 µM (active)
Nc1nc2c(s1)C(c1ccccc1)CC(=O)N2 (stereo not drawn) | inactive
CCOc1ccc(NC(=O)c2cnn(-c3ccccc3)c2-n2cccc2)cc1 | inactive
COc1ccccc1C(=O)N1CCC(c2n[nH]c(=O)n2-c2ccc(C)cc2)CC1 | inactive
Cc1c(NS(=O)(=O)c2ccc(Cl)cc2)c(=O)n(-c2ccccc2)n1C | inactive
COC[C@@H]1CN(C(=O)c2cc(C)oc2C)C[C@H]1c1nc(C2CC2)no1 | inactive
COc1ccc(Cl)cc1NC(=O)c1sc2nc3c(cc2c1N)CN(C)CC3 | inactive
Cc1ccc(C(=O)N2CCc3cc(CNC(=O)c4ccc(Br)cc4)ccc32)cc1 | inactive
Cc1ccc(-c2noc([C@@H]3CCCN3C(=O)c3cc(Cl)ccc3F)n2)cc1 | inactive
CN1CCOC(CNc2ncc(C(C)(C)C(=O)O)c(N3CCOCC3)n2)C1 (stereo not drawn) | inactive
CC(C)c1nc(-c2ccc(OC3CCN(C(=O)CCc4nc5ccccc5[nH]4)C3)cc2)no1 (stereo not drawn) | 1.26 µM (active)
COc1ccc(Cn2cc(C(=O)c3ccc(C)cc3)c(=O)c3cc(OC)c(OC)cc32)cc1 | 12.6 µM (active)
Fc1ccc(-c2cc(NC3CCCC3)nc3[nH]ccc23)nc1 | inactive
CC(C)(C)CC(=O)N1CC[C@@H](CC(=O)O)[C@@H](CCN2CCN(c3ccc(F)cc3)CC2)C1 | inactive
Cc1occc1C(=O)NC1CCc2nn(CC3CC3)c(=O)n2CC1 (stereo not drawn) | inactive
O=C(CSc1oc(-c2ccc(F)cc2)nc1S(=O)(=O)c1ccc(Br)cc1)NC1CCCCC1 | inactive
COc1cccc(NC(=O)Nc2ccc3c(c2)N(C)C(=O)c2ccccc2S3)c1 | 12.6 µM (active)
COc1cc(Nc2nc(-c3ccc(OC)c(OC)c3)nc3ccccc23)cc(OC)c1 | 8.91 µM (active)
COCCC1(NS(C)(=O)=O)CCN(C(=O)c2ccc(C#N)cc2)CC1 | inactive
